Experimental data reported in PubChem BioAssay AID1117291 (Broad Institute, 2014).
Entries with a potency or affinity are not part of this list. Inconclusive results are not listed. Active and inactive are the calls of the source.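 How the source made its calls: active means compound whose fitted half-maximal potency lies at or below double its highest tested dose in every test; inconclusive means tests disagree, or a flat partial loss, or a poor fit; inactive means every test inactive.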

Assay: HepG2 cell cytotoxicity, dose response, cytotoxicity control, CellTiter-Glo luminescence, dry powder, set 20 (AID 1117291)
Conditions: HepG2 viability, CellTiter-Glo ATP luminescence, 72 h; series mostly up to 26 µM; activity change, negative = cytotoxicity: at the top concentration

Which “activity change, negative = cytotoxicity” value does the source give for COc1ccc(C2=NN(c3ccc(C(=O)O)cc3)C(c3ccc(OC)c(OC)c3)C2)cc1 (stereo unspecified) here?
The value was -15.3% (inactive).

Which “activity change, negative = cytotoxicity” value does the source give for COc1cccc(NC(=O)NC2(C(=O)N3CCN(C(C)=O)CC3)CCCCC2)c1 here?
The value was 0.762% (inactive).

Which “activity change, negative = cytotoxicity” value does the source give for CC(=O)N1CCN(C(=O)C2(NC(=O)Nc3ccc(C(F)(F)F)cc3)CCCCC2)CC1 here?
The value was 1.91% (inactive).

With Cc1ccccc1S(=O)(=O)Nc1cc(C(F)(F)F)ccc1N1CCCCC1 as the compound, how does the “activity change, negative = cytotoxicity” value read?
The value was -22.7% (inactive).

For CC(=O)N1CCN(C(=O)[C@@H]2CCN2C(=O)Nc2ccc(C)cc2)CC1, which “activity change, negative = cytotoxicity” value is on record?
Its value is -9.8% (inactive).

With O=S(=O)(O)c1ccc(N2N=C(c3ccccc3)CC2c2ccccc2)cc1 (stereo unspecified) as the compound, how does the “activity change, negative = cytotoxicity” value read?
The value was -22.6% (inactive).

With CC(=O)N1CCN(C(=O)C(C)(C)NC(=O)Nc2ccc(C)cc2)CC1 as the compound, how does the “activity change, negative = cytotoxicity” value read?
Its value is -8.86% (inactive).

Which “activity change, negative = cytotoxicity” value does the source give for COc1ccc(C(=O)Nc2cc(C(F)(F)F)ccc2N2CCCC2)cc1S(=O)(=O)O here?
The value was -12% (inactive).

With O=S(=O)(Nc1cc(C(F)(F)F)ccc1N1CCCCC1)c1ccc(Cl)cc1 as the compound, how does the “activity change, negative = cytotoxicity” value read?
Its value is -23.2% (inactive).

For O=[N+]([O-])c1ccc(S(=O)(=O)Nc2cc(C(F)(F)F)ccc2N2CCCCC2)c([N+](=O)[O-])c1, which “activity change, negative = cytotoxicity” value is on record?
The value was -4.65% (inactive).

Which outcome does the source give for COc1ccc(C(=O)O)cc1S(=O)(=O)Nc1cc(C(F)(F)F)ccc1N1CCCCC1 here?
Its outcome is “inactive”.

Which “activity change, negative = cytotoxicity” value does the source give for Cn1cnc(S(=O)(=O)Nc2cc(C(F)(F)F)ccc2N2CCCCC2)c1 here?
Its value is 16.2% (inactive).

Which “activity change, negative = cytotoxicity” value does the source give for CC(=O)N1CCN(C(=O)C2(NC(=O)Nc3ccccc3)CCCC2)CC1 here?
The value was 5% (inactive).

With O=[N+]([O-])c1cccc(S(=O)(=O)Nc2cc(C(F)(F)F)ccc2N2CCCCC2)c1 as the compound, how does the “activity change, negative = cytotoxicity” value read?
The value was -7.31% (inactive).

Which “activity change, negative = cytotoxicity” value does the source give for O=S(=O)(Nc1cc(C(F)(F)F)ccc1N1CCCCC1)c1ccc(F)cc1 here?
The value was -27.5% (inactive).

Which “activity change, negative = cytotoxicity” value does the source give for CC(=O)N1CCN(C(=O)C2(NC(=O)Nc3ccc(C(F)(F)F)cc3)CCCC2)CC1 here?
The value was -26.9% (inactive).
